Measured values published in the supplement of paper PMC12282887.
± gives the standard deviation of the averaged measurements.

Key:
Assay in all cases: promoter activity interaction Z-score (Lux/OD deviation from empty-vector control); higher = stronger promoter induction by the compound
[1] = system: E. coli BW25113 ompFp lux reporter
In short: (§1)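 Wild-type E. coli BW25113 and three single-gene deletion strains, each carrying a low-copy luxCDABE promoter reporter, were grown at 37°C in 40 µl LB Lennox per well of a 384-well plate. Every compound was applied at four 1:2 dilutions in biological duplicates, and OD600 and luminescence were read every 30 min for 12 h. Integration covered 0–8 h for wild type and 1–9 h for deletion strains, and wells under 10% of the median growth value were removed. Scores are Z-transformed residuals of growth-normalised luminescence fitted against a control.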

[2] = system: E. coli BW25113 robp lux reporter
In short: as §1

[3] = system: E. coli BW25113 soxSp lux reporter
In short: as §1

[4] = system: E. coli BW25113 tolCp lux reporter
In short: as §1

[5] = 0.56 µg/ml, genetic background: Δrob
[6] = 0.56 µg/ml, genetic background: ΔsoxS
[7] = 1.1 µg/ml, genetic background: wild type
[8] = 1.1 µg/ml, genetic background: ΔmarA
[9] = 1.1 µg/ml, genetic background: Δrob
[10] = 1.1 µg/ml, genetic background: ΔsoxS
[11] = 0.28 µg/ml, genetic background: wild type
[12] = 0.28 µg/ml, genetic background: ΔmarA
[13] = 0.28 µg/ml, genetic background: Δrob
[14] = 0.28 µg/ml, genetic background: ΔsoxS
[15] = 0.56 µg/ml, genetic background: wild type
[16] = 0.56 µg/ml, genetic background: ΔmarA
[17] = 2.2 µg/ml, genetic background: wild type

SMILES: CC[C@H]1OC(=O)[C@H](C)[C@@H](O[C@H]2C[C@@](C)(OC)[C@@H](O)[C@H](C)O2)[C@H](C)[C@@H](O[C@@H]2O[C@H](C)C[C@H](N(C)C)[C@H]2O)[C@](C)(O)C[C@@H](C)CN(C)[C@H](C)[C@@H](O)[C@]1(C)O [Azithromycin]
- promoter activity interaction Z-score [1, 5]: 3.25 ± 1.9
- promoter activity interaction Z-score [1, 6]: 2.77 ± 0.12
- promoter activity interaction Z-score [1, 7]: 0.0139 ± 0.62
- promoter activity interaction Z-score [1, 8]: 0.739 ± 3.3
- promoter activity interaction Z-score [1, 9]: -0.756 ± 0.22
- promoter activity interaction Z-score [1, 10]: 3.18 ± 1.5
- promoter activity interaction Z-score [2, 11]: -0.606 ± 0.46
- promoter activity interaction Z-score [2, 12]: -2.26 ± 0.22
- promoter activity interaction Z-score [2, 13]: -1.42 ± 0.052
- promoter activity interaction Z-score [2, 14]: -1.11 ± 0.5
- promoter activity interaction Z-score [2, 15]: -1.97 ± 0.83
- promoter activity interaction Z-score [2, 16]: -2.42 ± 0.28
- promoter activity interaction Z-score [2, 5]: -1.4 ± 0.26
- promoter activity interaction Z-score [2, 6]: -1.99 ± 0.19
- promoter activity interaction Z-score [2, 7]: -3.21 ± 1
- promoter activity interaction Z-score [2, 8]: -3.49 ± 0.67
- promoter activity interaction Z-score [2, 9]: -2.09 ± 0.15
- promoter activity interaction Z-score [2, 10]: -2.73 ± 0.21
- promoter activity interaction Z-score [2, 17]: -3.03
- promoter activity interaction Z-score [3, 11]: 0.146 ± 0.018
- promoter activity interaction Z-score [3, 12]: -0.132 ± 0.027
- promoter activity interaction Z-score [3, 13]: 0.101 ± 0.33
- promoter activity interaction Z-score [3, 14]: 0.569 ± 0.9
- promoter activity interaction Z-score [3, 15]: 0.342 ± 0.019
- promoter activity interaction Z-score [3, 16]: -0.134 ± 0.052
- promoter activity interaction Z-score [3, 5]: 0.401 ± 0.02
- promoter activity interaction Z-score [3, 6]: 1.917 ± 0.018
- promoter activity interaction Z-score [3, 7]: 2.27 ± 0.33
- promoter activity interaction Z-score [3, 8]: 1.16 ± 0.1
- promoter activity interaction Z-score [3, 9]: 1.69 ± 0.21
- promoter activity interaction Z-score [3, 10]: 2.06 ± 0.22
- promoter activity interaction Z-score [3, 17]: 2.59 ± 1.8
- promoter activity interaction Z-score [4, 11]: 1.23 ± 0.81
- promoter activity interaction Z-score [4, 12]: 0.138 ± 0.034
- promoter activity interaction Z-score [4, 13]: 0.66 ± 0.69
- promoter activity interaction Z-score [4, 14]: 2.05 ± 0.54
- promoter activity interaction Z-score [4, 15]: 1.21 ± 1.3
- promoter activity interaction Z-score [4, 16]: 0.283 ± 0.058
- promoter activity interaction Z-score [4, 5]: 1.89 ± 0.14
- promoter activity interaction Z-score [4, 6]: 2.57 ± 1.3
- promoter activity interaction Z-score [4, 7]: 3.44 ± 0.47
- promoter activity interaction Z-score [4, 8]: 1.58 ± 1.8
- promoter activity interaction Z-score [4, 9]: 4.99 ± 0.58
- promoter activity interaction Z-score [4, 10]: 4.53 ± 2
- promoter activity interaction Z-score [4, 17]: 5.2 ± 2.8
